Among the data in article PMC3218832 are binding signal values, retold here.

Among the targets are RELARELA (p65 homodimer) (Homo sapiens, UniProt Q04206 1-307); p50p50 homodimer (Homo sapiens, UniProt P19838 7-356); RELB subunit;p50 subunit (Homo sapiens;Homo sapiens, UniProt Q01201;P19838 120-401;7-356).
Holding throughout (test): protein binding microarray; high values mean tight binding
Holding throughout (settings): dsDNA, one strand shown

A further assay deals with T1, p52p52 homodimer (Homo sapiens, UniProt Q00653 4-332).
T1 sequence: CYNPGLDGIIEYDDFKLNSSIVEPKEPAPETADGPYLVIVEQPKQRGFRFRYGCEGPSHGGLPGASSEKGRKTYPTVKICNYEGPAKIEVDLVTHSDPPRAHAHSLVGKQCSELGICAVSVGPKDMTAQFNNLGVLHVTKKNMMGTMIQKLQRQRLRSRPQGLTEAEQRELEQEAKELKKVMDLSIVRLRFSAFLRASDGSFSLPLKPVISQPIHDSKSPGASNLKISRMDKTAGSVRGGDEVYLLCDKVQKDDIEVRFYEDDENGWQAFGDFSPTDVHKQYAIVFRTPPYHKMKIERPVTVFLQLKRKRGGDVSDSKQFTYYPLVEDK

The target in assay [1] is RELA (p65) subunit of heterodimer;p50 subunit (Homo sapiens;Homo sapiens, UniProt Q04206;P19838 1-307;7-356).
The target of assay [2] is RELA (p65) subunit of heterodimer;p52 subunit (Homo sapiens;Homo sapiens, UniProt Q04206;Q00653 1-307;4-332).
The next assay addresses T2, RELB subunit;p52 subunit (Homo sapiens;Homo sapiens, UniProt Q01201;Q00653 120-401;4-332).
T2 sequence 1: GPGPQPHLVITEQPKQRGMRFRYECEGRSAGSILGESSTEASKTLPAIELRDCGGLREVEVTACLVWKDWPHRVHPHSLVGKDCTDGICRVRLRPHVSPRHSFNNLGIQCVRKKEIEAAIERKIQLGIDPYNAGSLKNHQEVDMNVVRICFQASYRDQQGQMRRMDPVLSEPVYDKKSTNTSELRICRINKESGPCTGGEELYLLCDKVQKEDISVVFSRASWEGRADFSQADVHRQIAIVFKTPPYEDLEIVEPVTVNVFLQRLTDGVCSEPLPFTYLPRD
T2 sequence 2: T1 sequence

Assay [3] concerns the target C-Rel subunit;p50 subunit (Homo sapiens;Homo sapiens, UniProt Q04864;P19838 1-285;7-356).
Assay [4] has as its target T3, C-Rel subunit;p52 subunit (Homo sapiens;Homo sapiens, UniProt Q04864;Q00653 1-285;4-332).
T3 sequence 1: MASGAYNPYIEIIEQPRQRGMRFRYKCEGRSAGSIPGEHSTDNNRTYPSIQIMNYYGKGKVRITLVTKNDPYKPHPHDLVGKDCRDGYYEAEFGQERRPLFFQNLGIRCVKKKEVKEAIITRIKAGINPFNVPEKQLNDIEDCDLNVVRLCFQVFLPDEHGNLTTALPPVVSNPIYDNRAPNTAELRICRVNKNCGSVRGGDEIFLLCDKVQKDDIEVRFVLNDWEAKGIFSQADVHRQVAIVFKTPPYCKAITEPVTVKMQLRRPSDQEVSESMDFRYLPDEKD
T3 sequence 2: T1 sequence

Sequence of RELA (p65) subunit of heterodimer;p50 subunit (Q04206 1-307, chain 1 of 2): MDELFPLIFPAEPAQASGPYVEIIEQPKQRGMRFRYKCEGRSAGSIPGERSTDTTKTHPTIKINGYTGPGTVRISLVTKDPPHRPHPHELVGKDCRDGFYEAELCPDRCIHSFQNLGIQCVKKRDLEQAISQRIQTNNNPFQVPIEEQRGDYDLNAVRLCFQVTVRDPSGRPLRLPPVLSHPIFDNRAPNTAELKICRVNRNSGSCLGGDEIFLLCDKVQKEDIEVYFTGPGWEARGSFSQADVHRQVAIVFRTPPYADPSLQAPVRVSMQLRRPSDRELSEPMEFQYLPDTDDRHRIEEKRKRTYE
Sequence of RELA (p65) subunit of heterodimer;p50 subunit (P19838 7-356, chain 2 of 2): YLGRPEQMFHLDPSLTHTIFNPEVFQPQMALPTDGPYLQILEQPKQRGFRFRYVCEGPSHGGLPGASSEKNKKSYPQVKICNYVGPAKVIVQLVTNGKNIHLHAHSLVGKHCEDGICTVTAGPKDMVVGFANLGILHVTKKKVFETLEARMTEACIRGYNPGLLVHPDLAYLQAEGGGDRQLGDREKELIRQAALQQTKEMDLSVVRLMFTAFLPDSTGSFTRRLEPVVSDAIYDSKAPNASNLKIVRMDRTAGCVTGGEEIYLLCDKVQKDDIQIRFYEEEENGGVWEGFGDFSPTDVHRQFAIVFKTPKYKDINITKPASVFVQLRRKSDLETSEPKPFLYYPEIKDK
Sequence of RELARELA (p65 homodimer) (Q04206 1-307): as the sequence (Q04206 1-307, chain 1 of 2) above
Sequence of p50p50 homodimer (P19838 7-356): as the sequence (P19838 7-356, chain 2 of 2) above

Regarding GGGGTAACCCT, the binding signal with RELARELA (p65 homodimer) stood at 1.24 z-score; in the assay with p50p50 homodimer, 0.343 z-score; with p52p52 homodimer, 1.02 z-score; in assay [1], 0.666 z-score; in [2], 1.02 z-score; with RELB subunit;p50 subunit it was 0.227 z-score. Besides, the figures for the binding signal (with RELB subunit;p52 subunit; in [3]; in [4]) were 0.871 z-score, 0.285 z-score and 0.871 z-score, respectively.

On to CAATTATCCCC, for which the binding signal in the assay with RELARELA (p65 homodimer) came to 0.4 z-score; with p50p50 homodimer, 1.12 z-score; with p52p52 homodimer, 1.04 z-score; in [1], 1.31 z-score; in assay [2], 1.12 z-score; in the assay with RELB subunit;p50 subunit, 1.3 z-score. Besides, the binding signal was 1.33 z-score with RELB subunit;p52 subunit, 1.2 z-score in assay [3] and 0.884 z-score in assay [4].

CGAAAGGCCCT: the binding signal in the assay with RELARELA (p65 homodimer) was -0.835 z-score; in the assay with p50p50 homodimer it was -0.751 z-score; with p52p52 homodimer, -0.447 z-score; in [1], -0.366 z-score; in assay [2], -0.217 z-score; in the assay with RELB subunit;p50 subunit, -0.417 z-score. For the same sequence, the binding signal is -0.6 z-score in the assay with RELB subunit;p52 subunit, -0.822 z-score in [3] and -0.62 z-score in assay [4].

In the case of CGATTGTCCCT, the binding signal with RELARELA (p65 homodimer) was 0.353 z-score; with p50p50 homodimer, 1.16 z-score; in the assay with p52p52 homodimer it was 1.18 z-score; in assay [1] it was 0.871 z-score; in assay [2], 0.943 z-score; in the assay with RELB subunit;p50 subunit, 1.29 z-score. The binding signal came to 1.27 z-score with RELB subunit;p52 subunit, 0.77 z-score in assay [3] and 0.66 z-score in assay [4].

As for GGGTTGGTCCT, the binding signal with RELARELA (p65 homodimer) is -0.152 z-score; with p50p50 homodimer, -1.58 z-score; with p52p52 homodimer it was -0.471 z-score; in assay [1], -0.621 z-score; in assay [2], -0.757 z-score; with RELB subunit;p50 subunit it was -0.889 z-score. Moreover, the values for the binding signal (in the assay with RELB subunit;p52 subunit; in assay [3]; in assay [4]) were -0.766 z-score, -1.12 z-score and -0.527 z-score, respectively.

On to CGAGTGCTCCT, for which the binding signal in the assay with RELARELA (p65 homodimer) was -0.962 z-score; with p50p50 homodimer, -2.12 z-score; with p52p52 homodimer, -0.788 z-score; in assay [1], -1.11 z-score; in [2] it was -1.03 z-score; with RELB subunit;p50 subunit, -1.37 z-score. For the same sequence, the binding signal in the assay with RELB subunit;p52 subunit was -0.983 z-score; in assay [3] it was -1.63 z-score; in [4], -0.978 z-score.

For GAGAGCGCCCT, the binding signal with RELARELA (p65 homodimer) is -0.857 z-score; with p50p50 homodimer, -1.91 z-score; in the assay with p52p52 homodimer, -0.661 z-score; in [1], -0.903 z-score; in [2], -1.01 z-score; with RELB subunit;p50 subunit, -1 z-score. The binding signal was -0.95 z-score in the assay with RELB subunit;p52 subunit, -1.31 z-score in assay [3] and -0.822 z-score in [4].

With CAAAATATCCC, the binding signal was determined as 0.764 z-score in the assay with RELARELA (p65 homodimer); 0.4 z-score with p50p50 homodimer; 0.253 z-score with p52p52 homodimer; 0.376 z-score in assay [1]; 0.346 z-score in [2]; 0.128 z-score with RELB subunit;p50 subunit. The binding signal in the assay with RELB subunit;p52 subunit came to 0.342 z-score; in [3] it was 0.0335 z-score; in [4], 0.411 z-score.

For GAGGAGGCCCT, the binding signal in the assay with RELARELA (p65 homodimer) is -1.17 z-score; in the assay with p50p50 homodimer it was -1.07 z-score; with p52p52 homodimer it was -0.602 z-score; in assay [1], -1.02 z-score; in [2] it was -0.973 z-score; with RELB subunit;p50 subunit it was -0.68 z-score. Besides, the binding signal in the assay with RELB subunit;p52 subunit is -0.644 z-score; in assay [3] it was -1.36 z-score; in [4], -0.766 z-score.

AAATTTCCCCC: the binding signal with RELARELA (p65 homodimer) was found to be 2.97 z-score; with p50p50 homodimer, 1.66 z-score; with p52p52 homodimer it was 2.84 z-score; in assay [1] it was 2.63 z-score; in assay [2] it was 2.41 z-score; with RELB subunit;p50 subunit, 2.88 z-score. In addition, the values for the binding signal (with RELB subunit;p52 subunit; in assay [3]; in assay [4]) were 2.69 z-score, 2.02 z-score and 2.57 z-score, respectively.

Consider AGGGGACTCCC, for which the binding signal came to 1.57 z-score with RELARELA (p65 homodimer); 0.939 z-score in the assay with p50p50 homodimer; 2.92 z-score in the assay with p52p52 homodimer; 2.01 z-score in assay [1]; 2.28 z-score in assay [2]; 1.82 z-score with RELB subunit;p50 subunit. The binding signal with RELB subunit;p52 subunit is 2.3 z-score; in assay [3] it was 1.9 z-score; in assay [4] it was 2.77 z-score.

AGATGGTTCCT: the binding signal is -0.148 z-score with RELARELA (p65 homodimer); -2.29 z-score in the assay with p50p50 homodimer; -0.605 z-score with p52p52 homodimer; -0.843 z-score in assay [1]; -0.727 z-score in [2]; -0.879 z-score in the assay with RELB subunit;p50 subunit. Further, the figures for the binding signal (in the assay with RELB subunit;p52 subunit; in assay [3]; in assay [4]) were -0.835 z-score, -1.36 z-score and -0.824 z-score, respectively.

Take GAGTTGTTCCC: the binding signal with RELARELA (p65 homodimer) is 0.34 z-score; with p50p50 homodimer it was -0.415 z-score; with p52p52 homodimer, -0.231 z-score; in assay [1], -0.188 z-score; in assay [2], -0.206 z-score; with RELB subunit;p50 subunit it was -0.327 z-score. In addition, the binding signal with RELB subunit;p52 subunit was -0.463 z-score; in assay [3], -0.00411 z-score; in assay [4], -0.104 z-score.

With GAGAGGGTCCC, the binding signal with RELARELA (p65 homodimer) was -0.00134 z-score; in the assay with p50p50 homodimer, -0.361 z-score; with p52p52 homodimer, -0.132 z-score; in [1] it was -0.312 z-score; in assay [2], -0.187 z-score; in the assay with RELB subunit;p50 subunit, -0.0754 z-score. Besides, the binding signal with RELB subunit;p52 subunit is -0.109 z-score; in assay [3] it was -0.406 z-score; in assay [4] it was -0.351 z-score.

As for CGAGGCACCCT, the binding signal with RELARELA (p65 homodimer) is -1.09 z-score; with p50p50 homodimer it was -1.16 z-score; with p52p52 homodimer, -0.572 z-score; in assay [1], -1.04 z-score; in assay [2], -0.854 z-score; in the assay with RELB subunit;p50 subunit, -0.726 z-score. Also, the binding signal with RELB subunit;p52 subunit was -0.72 z-score; in [3] it was -0.919 z-score; in assay [4], -1.01 z-score.
